Compound activity: PubChem, Broad Institute
In the library only some 4.8% were active in any assay of this set; here they are far more common.
AI-2 QS mod – Vibrio harveyi AI-2 quorum sensing modulators, primary screen, JMH597 strain, luminescence/OD600 ratio | 300,000 compounds, 0.4% hits | Vibrio harveyi JMH597 AI-2 luminescence/OD600 ratio, 9 h; active compounds read low; strain lacks LuxN and CqsS sensors; 0 = neutral-control median | activity change, % at 7.5 µM | AID 2094, 2009; in the data active = activity change below about -75%, passing the limit was not always enough;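 note: luminescence divided by OD600 gain over 9 h not by final OD600 alone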
HIF act – HIF pathway transcriptional activators, primary screen, cell-based, U2OS HRE-luciferase, luminescence; U2OS HRE-luciferase reporter; normalized: DMSO 0%, desferrioxamine 100%; activation, % at 7.5 µM (by protocol); 300,000 compounds, 0.32% hits;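 active = mean activation of at least 10% of the iron chelator positive control signal, with at least half of replicates also reaching 10%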
ALR inh – inhibitors of human ALR sulfhydryl oxidase, primary screen, biochemical, H2O2 detection, HRP-luminol luminescence, single point. purified ALR, DTT oxidation. FAD-linked sulfhydryl oxidase ALR (Homo sapiens), P55789. AID 485317, 2010. inhibition, % (concentration not given with the values). 290,000 compounds, 3.8% hits;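 active = mean replicate inhibition above about 79%, with every replicate also reaching it, limit read from the data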
Target sequence (P55789 whole entry, looked up): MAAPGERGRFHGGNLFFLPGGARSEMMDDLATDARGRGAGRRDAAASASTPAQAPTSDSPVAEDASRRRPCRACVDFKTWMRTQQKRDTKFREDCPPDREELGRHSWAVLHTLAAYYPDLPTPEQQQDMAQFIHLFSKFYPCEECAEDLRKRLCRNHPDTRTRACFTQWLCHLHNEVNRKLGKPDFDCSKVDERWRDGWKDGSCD
Mot1-301 SUMO – yeast Mot1-301 growth rescue at high temperature, primary screen, SUMOylation pathway inhibitor project, S. cerevisiae, ATP luminescence, 38.5C | S. cerevisiae Mot1-301 growth rescue; percent above DMSO median, 100 means doubled | growth rescue, % at 18.8 µM | 320,000 compounds, 1% hits | AID 2716, 2010;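 active = every valid replicate shows activation above 250% relative to neutral control wells; inactive = the rest, any valid replicate at or below 250%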
Yeast Mot1 SUMO – growth restoration of Mot1-301 yeast on galactose, dose response, SUMO pathway inhibitor project, whole organism, S. cerevisiae, ATP luminescence, cherry-picked samples | shares compounds with Mot1-301 SUMO | S. cerevisiae Mot1-301 galactose growth, 24 h; -100 = growth of slx-deleted rescue strain | growth activity, percent, % at 42 µM | 2,300 tested, under 10 active | AID 493004, 2010;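 active = Signal drops as the depositor expects, and the fitted half-maximal dose is no more than ten times the top valid tested dose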;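 note: more negative values mean stronger growth rescue toward the control strain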
Of the large screens only hits and unclear results are named; the others gave an inactive call (follow-up assays come after a bar, where shown).

O=C(CSc1c2c(nc3cc(Cl)ccc13)CCCC2)NCc1ccco1	none (no result: ALR inh)
Cc1ccc(C(=O)NCCNC(=O)c2ccc(C)nc2)cc1	none
CC(NC(=O)CCc1nnc(-c2ccc(-c3ccccc3)cc2)o1)c1nc2ccccc2[nH]1 (configuration not stated)	Mot1-301 SUMO 451.7 | Yeast Mot1 SUMO inactive
CCC(=O)N1CCc2cc(S(=O)(=O)CCC(=O)Nc3cccc(C)n3)ccc21	Mot1-301 SUMO active | Yeast Mot1 SUMO inactive
COC(=O)[C@]1(Cc2ccccc2)N[C@H](c2ccc(-c3cccc(Cl)c3)cc2)[C@@H]2C(=O)N(C)C(=O)[C@@H]21	none
CC(C)(c1ccccc1)c1ccc(OCCN2CCOCC2)cc1	Mot1-301 SUMO 443.6 | Yeast Mot1 SUMO inactive
N#Cc1ccc(/C=C/C(=O)c2ccco2)cc1	Mot1-301 SUMO 718.4 | Yeast Mot1 SUMO inactive
O=C(c1ccc(-c2ccccc2)cc1)C1CCCN(Cc2ccncc2)C1 (configuration not stated)	Mot1-301 SUMO 365 | Yeast Mot1 SUMO inactive
Cc1ccc(N/N=C(\C#N)C(=N)N2CCCCCC2)cc1	none
COc1cc(/C=N/n2c(C3CCCCC3)n[nH]c2=S)cc(OC)c1O	ALR inh 99, Mot1-301 SUMO 400 | Yeast Mot1 SUMO inactive
Cc1cc(C)n(-c2nc3ccccc3nc2N2CCN(C(=O)c3ccccc3)CC2)n1	Mot1-301 SUMO 497.3 | Yeast Mot1 SUMO inactive
COc1ccc(N(C(=O)c2ccncc2)S(=O)(=O)c2ccc(F)cc2)cc1	Mot1-301 SUMO 451 | Yeast Mot1 SUMO inactive
COCCn1c(SCC(=O)NN2C(=O)NC(C)(c3ccccc3)C2=O)nnc1-c1ccncc1 (configuration not stated)	none (no result: AI-2 QS mod, HIF act)
COc1ccc2nc(SCC(=O)N(C)CC(=O)Nc3ccc(F)cc3)[nH]c2c1	Mot1-301 SUMO 558 (no result: AI-2 QS mod) | Yeast Mot1 SUMO inactive
COCCn1c(SCC(=O)Nc2nc3ccccc3s2)nnc1-c1ccoc1C	Mot1-301 SUMO 600.9 | Yeast Mot1 SUMO inactive
COc1ccc(CN2C(=O)c3c(c(C)n(C)c3C)C2C(=O)NC2CCC(C)CC2)cc1 (configuration not stated)	Mot1-301 SUMO 696.7 | Yeast Mot1 SUMO inactive
COC(=O)C1=C(C)N(CCc2ccc(OC)cc2)C(=O)C1	none (no result: ALR inh)
c1coc(C2OCC3(CO2)COC(c2ccco2)OC3)c1 (configuration not stated)	Mot1-301 SUMO 523 | Yeast Mot1 SUMO inactive
CC(=O)c1ccc(NC(=O)CSc2ccc(-c3ccc(-n4cccn4)cc3)nn2)cc1	none
O=C1Nc2ccc(Cl)cc2C(C#CC2CC2)(C(F)(F)F)O1 (configuration not stated)	none
COc1ccc(CN(CCN)C2CC(C)N(C)CC2C)cc1 (configuration not stated)	none
O=c1[nH][nH]c(C(F)(F)F)c1C=NCc1cccs1	Mot1-301 SUMO active | Yeast Mot1 SUMO inactive
CCN=C1S/C(=C/c2ccc(-c3ccc(F)cc3)o2)C(=O)N1CC	Mot1-301 SUMO 955.6 | Yeast Mot1 SUMO inactive
CCCCN(C)C(=O)CCC(=O)Nc1ccc2nc(N3CCN(C)CC3)cc(C)c2c1	Mot1-301 SUMO 448.9 | Yeast Mot1 SUMO inactive
CCN(Cc1ccncc1)C(=O)c1ccc(C)c(S(=O)(=O)N2CCCCC2)c1	none (no result: AI-2 QS mod, HIF act)
Cc1cc(S(=O)(=O)N2CCCC(N3CCOCC3)C2)c(C)cc1Cl (configuration not stated)	Mot1-301 SUMO 421 | Yeast Mot1 SUMO inactive
CCn1c(COc2ccccc2)nnc1SCC(=O)Nc1ccc(N2CCOCC2)cc1	none
CC1=C(C(=O)OCc2ccccc2)C(c2cccc(F)c2)NC(=O)N1 (configuration not stated)	Mot1-301 SUMO 611.2 | Yeast Mot1 SUMO inactive
O=C(CCN1C(=O)C2CCCCC2C1=O)Nc1ccc(Br)cc1F (configuration not stated)	none
CCn1c(SCC(=O)Nc2ccccc2OC)nc2ccccc2c1=O	none
CCN(CC(=O)Nc1c(F)cccc1F)C(=O)c1ccc2c(c1)OCCO2	none
Cc1ccc(S(=O)(=O)N2CCOCC2)cc1NC(=O)COC(=O)CNC(=O)c1ccccc1	Mot1-301 SUMO 531.6 | Yeast Mot1 SUMO inactive
COc1cc(C(=O)NCCC2=CCCCC2)cc(OC)c1OC	Mot1-301 SUMO 806.6 | Yeast Mot1 SUMO inactive
Cc1ccccc1N1CCN(C2CCCN(C(=O)c3noc4c3CCCC4)C2)CC1 (configuration not stated)	none
COc1ccc(-c2[nH]ncc2CNCCn2cccn2)c(F)c1	Mot1-301 SUMO active (no result: ALR inh) | Yeast Mot1 SUMO inactive
Cc1ccc(C)c(S(=O)(=O)N2CCN(C(=O)CCC(=O)c3cc(C)sc3C)CC2)c1	none
Cc1nnc(SCC(=O)NC(C)(C)C)n1NCc1c(F)cccc1Cl	none
CCOC(=O)C1=C(COC(=O)Cc2ccc(Cl)cc2)NC(=O)NC1C (configuration not stated)	none (no result: AI-2 QS mod, HIF act)
O=C1c2cccc3c(N4CCCCC4)ccc(c23)C(=O)N1CCO	Mot1-301 SUMO 423.8 | Yeast Mot1 SUMO inactive
CCCSc1nc(=O)n2cccc(C)c2n1	Mot1-301 SUMO 625.8 | Yeast Mot1 SUMO inactive
O=C1CN(C(=O)COC(=O)COc2ccc3c(c2)CCC3)c2ccccc2N1	Mot1-301 SUMO 586.2 | Yeast Mot1 SUMO inactive
COCCCNCC(O)COc1cccc2[nH]c(C)cc12 (configuration not stated)	Mot1-301 SUMO 773 | Yeast Mot1 SUMO inactive
CCCNC(=O)c1csc2c1CCCCC2	none
CC(CN1CCCCC1)NC(=O)c1cccs1 (configuration not stated)	none
Cc1ccccc1N1CCN(S(=O)(=O)Cc2ccccc2)CC1	none
COc1ccc(CCn2c(N)cc(=O)[nH]c2=O)cc1OC	none
COCCCNS(=O)(=O)c1ccc(Oc2ncc(C(F)(F)F)cc2Cl)cc1	Mot1-301 SUMO active | Yeast Mot1 SUMO inactive
Cc1cc2nc(CCl)cc(=O)n2[nH]1	Mot1-301 SUMO active | Yeast Mot1 SUMO inactive
CCCCCN1CN(S(=O)(=O)c2cccs2)c2nc3ccccc3nc21	none
COc1cc([C@@H]2OC[C@@H]3[C@H]2CO[C@@H]3c2ccc3c(c2)OCO3)ccc1O	none (no result: AI-2 QS mod, HIF act)
CC1CC(N(C(=O)c2ccccc2Cl)c2ccccc2)c2ccccc2N1 (configuration not stated)	Mot1-301 SUMO 453 | Yeast Mot1 SUMO inactive
CN(C)S(=O)(=O)c1cc(NC(=O)CSc2nn(-c3ccc(Cl)cc3)c(=S)s2)ccc1Cl	Mot1-301 SUMO 555.2 | Yeast Mot1 SUMO inactive
O=C1CN(C(=O)c2ccccc2F)C(c2ccccc2)c2cc(Cl)ccc2N1 (configuration not stated)	Mot1-301 SUMO 603 | Yeast Mot1 SUMO inactive
CCCc1nc(NCc2ccccc2)c(C#N)c2c1CCCC2	Mot1-301 SUMO 789 | Yeast Mot1 SUMO inactive
CCCCCC(=O)Nc1ccc(-c2csc(N)n2)cc1	ALR inh 99.0, Mot1-301 SUMO 470.7 | Yeast Mot1 SUMO inactive
